Read-out in assay [1]: Urokinase-type plasminogen activator receptor (uPAR), PLAUR (gene 5329)
Kind of assay: BSK_4H_uPAR: BioMAP Diversity Plus: 4H Assay for Urokinase-type plasminogen activator receptor (uPAR) Biomarker Activity (AID 2283030). The settings on record: primary human endothelial cells (HUVEC); actives raise or lower the signal. A digest of the protocol:
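Human umbilical vein endothelial cells in the 4H system, 24 h after chemical dosing. Cell-surface uPAR measured by ELISA, fitted in both directions versus DMSO; cytotoxicity checked by SRB total protein in parallel cultures.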

Read-out in assay [2]: Vascular endothelial growth factor receptor 2 (Homo sapiens) (UniProt P35968)
Kind of assay: BSK_4H_VEGFRII: BioMAP Diversity Plus: 4H Assay for Vascular endothelial growth factor receptor 2 (VEGFR2) Biomarker Activity (AID 2283031). The following applies: primary human endothelial cells (HUVEC); actives raise or lower the signal. A digest of the protocol: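 Primary human umbilical vein endothelial cells (4H system), 24 h exposure; cell-surface VEGFR2 measured by ELISA. Bidirectional fitting versus DMSO; cytotoxicity checked in parallel by SRB total-protein staining.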

Read-out in assay [3]: Human Leukocyte Antigen - DR isotype (HLADR), HLA-DRA (gene 3122)
Description: BSK_BE3C_HLADR: BioMAP Diversity Plus: BE3C Assay for Human Leukocyte Antigen - DR isotype (HLADR) Biomarker Activity (AID 2283032). The following applies: primary human bronchial epithelial cells; actives raise or lower the signal. A digest of the protocol: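 Human primary bronchial epithelial cells (BE3C system) exposed to compound for 24 hours; cell-surface HLA-DR measured by ELISA, fitted bidirectionally relative to DMSO. Total protein by SRB in parallel cultures tracked cytotoxicity.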

Read-out in assay [4]: Vascular cell adhesion molecule 1 (VCAM1), VCAM1 (gene 7412)
Description: BSK_4H_VCAM1: BioMAP Diversity Plus: 4H Assay for Vascular cell adhesion molecule 1 (VCAM1) Biomarker Activity (AID 2283033). The settings on record: primary human endothelial cells (HUVEC); actives raise or lower the signal. A digest of the protocol: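 Primary human umbilical vein endothelial cells, 4H stimulation system, treated for 24 h; cell-surface VCAM-1 quantified by ELISA. Bidirectional fitting against DMSO; cytotoxicity tracked by SRB total-protein staining in parallel cultures.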

Read-out in assay [5]: Interferon-gamma inducible Protein 10 (IP10), CXCL10 (gene 3627)
Description: BSK_BE3C_IP10: BioMAP Diversity Plus: BE3C Assay for Interferon-gamma inducible Protein 10 (IP10) Biomarker Activity (AID 2283034). The settings on record: primary human bronchial epithelial cells; actives raise or lower the signal. A digest of the protocol:
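Primary human bronchial epithelial cells, with IP-10 measured by ELISA 24 hours after chemical dosing. Bidirectional fit against DMSO; cytotoxicity checked by SRB total protein staining in parallel cultures.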

Read-out in assay [6]: Transforming growth factor beta 1 (TGFb1), TGFB1 (gene 7040)
Description: BSK_BE3C_TGFb1: BioMAP Diversity Plus: BE3C Assay for Transforming growth factor beta 1 (TGFb1) Biomarker Activity (AID 2283036). The following applies: primary human bronchial epithelial cells; actives raise or lower the signal. A digest of the protocol:
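Primary human bronchial epithelial cells dosed with chemical; TGF-b1 measured by ELISA 24 h after dosing. Bidirectional curve fitting against DMSO negative control; SRB total-protein staining in parallel cultures gauged cytotoxicity.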

Read-out in assay [7]: Plasminogen activator inhibitor-1 (PAI1), SERPINE1 (gene 5054)
Description: BSK_BE3C_PAI1: BioMAP Diversity Plus: BE3C Assay for Plasminogen activator inhibitor-1 (PAI1) Biomarker Activity (AID 2283037). The settings on record: primary human bronchial epithelial cells; actives raise or lower the signal. A digest of the protocol:
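Primary human bronchial epithelial cells (BE3C system) exposed 24 h; PAI-1 quantified by ELISA. Parallel sulforhodamine B staining of total protein flags cytotoxicity. Bidirectional fit versus DMSO.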

Read-out in assay [8]: urokinase plasminogen activator (uPA), PLAU (gene 5328)
Description: BSK_BE3C_uPA: BioMAP Diversity Plus: BE3C Assay for urokinase plasminogen activator (uPA) Biomarker Activity (AID 2283038).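 Further: uPA protein level quantified by ELISA in cell cultures; uPA read one day after compound addition.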 The settings on record: primary human bronchial epithelial cells; actives raise or lower the signal. A digest of the protocol:
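Primary human bronchial epithelial cells, uPA measured by ELISA 24 h after dosing. Bidirectional change relative to DMSO; cytotoxicity checked in parallel cultures by sulforhodamine B total-protein staining.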

Read-out in assay [9]: Urokinase-type plasminogen activator receptor (uPAR), PLAUR (gene 5329)
Description: BSK_BE3C_uPAR: BioMAP Diversity Plus: BE3C Assay for Urokinase-type plasminogen activator receptor (uPAR) Biomarker Activity (AID 2283039).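 On outcome: cells exposed to compound for one day before measurement.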 The following applies: primary human bronchial epithelial cells; actives raise or lower the signal. A digest of the protocol: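 Primary human bronchial epithelial cells dosed for 24 h; uPAR quantified by ELISA with bidirectional fitting against DMSO. Overt cytotoxicity assessed in parallel cultures by SRB total-protein staining (0.1% SRB, 560 nm).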

Read-out in assay [10]: Interleukin-6 (IL6), IL6 (gene 3569)
Kind of assay: BSK_CASM3C_IL6: BioMAP Diversity Plus: CASM3C Assay for Interleukin-6 (IL6) Biomarker Activity for (AID 2283040). The following applies: primary human coronary artery smooth muscle cells; actives raise or lower the signal.

Read-out in assay [11]: Tissue plasminogen activator (tPA), PLAT (gene 5327)
Kind of assay: BSK_BE3C_tPA: BioMAP Diversity Plus: BE3C Assay for Tissue plasminogen activator (tPA) Biomarker Activity (AID 2283041).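 Further: tPA level quantified by ELISA one day after compound addition.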 The settings on record: primary human bronchial epithelial cells; actives raise or lower the signal. A digest of the protocol:
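Primary human bronchial epithelial cells in the BE3C system, exposed to compound for 24 h. tPA was quantified by ELISA; DMSO served as baseline, with gain or loss of signal fitted. Cytotoxicity checked in parallel cultures by SRB total-protein staining.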

Read-out in assay [12]: Interleukin-8 (IL8), CXCL8 (gene 3576)
Description: BSK_CASM3C_IL8: BioMAP Diversity Plus: CASM3C Assay for Interleukin-8 (IL8) Biomarker Activity (AID 2283042).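 Further: IL-8 protein level quantified by ELISA.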 The settings on record: primary human coronary artery smooth muscle cells; actives raise or lower the signal.

Read-out in assay [13]: Human Leukocyte Antigen - DR isotype (HLADR), HLA-DRA (gene 3122)
Description: BSK_CASM3C_HLADR: BioMAP Diversity Plus: CASM3C Assay for Human Leukocyte Antigen - DR isotype (HLADR) Biomarker Activity (AID 2283043).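 Further: cell-surface HLA-DR protein level quantified by ELISA.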 The settings on record: primary human coronary artery smooth muscle cells; actives raise or lower the signal.

Read-out in assay [14]: Macrophage colony-stimulating factor (MCSF), CSF1 (gene 1435)
Kind of assay: BSK_CASM3C_MCSF: BioMAP Diversity Plus: CASM3C Assay for Macrophage colony-stimulating factor (MCSF) Biomarker Activity (AID 2283044).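 Further: M-CSF protein amount quantified by ELISA after 24 h exposure.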 The following applies: primary human coronary artery smooth muscle cells; actives raise or lower the signal.

Read-out in assay [15]: Low-density lipoprotein receptor (LDLR), LDLR (gene 3949)
Kind of assay: BSK_CASM3C_LDLR: BioMAP Diversity Plus: CASM3C Assay for Low-density lipoprotein receptor (LDLR) Biomarker Activity (AID 2283045).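 Further: LDLR protein level on the cell surface quantified by ELISA.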 The settings on record: primary human coronary artery smooth muscle cells; actives raise or lower the signal.

Read-out in assay [16]: Monocyte Chemoattractant Protein-1 (MCP1), CCL2 (gene 6347)
Description: BSK_CASM3C_MCP1: BioMAP Diversity Plus: CASM3C Assay for Monocyte Chemoattractant Protein-1 (MCP1) Biomarker Activity (AID 2283046).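 Further: MCP-1 level quantified by ELISA 24 h after dosing.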 The settings on record: primary human coronary artery smooth muscle cells; actives raise or lower the signal.

Assay [17] in a line: BSK_CASM3C_Proliferation: Cell Proliferation Assessment in the BioMAP Diversity Plus: CASM3C Assay (AID 2283047).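 Further: sulforhodamine B total protein stain as relative cell number at 560 nm; sub-confluent cells exposed 48 h before staining; fitted both ways against DMSO so gain or loss of cell number.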 The settings on record: primary human coronary artery smooth muscle cells.
Read-out in assay [18]: Monokine induced gamma interferon (MIG), CXCL9 (gene 4283)
Description: BSK_CASM3C_MIG: BioMAP Diversity Plus: CASM3C Assay for Monokine induced gamma interferon (MIG) Biomarker Activity (AID 2283048).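 Further: MIG protein level measured by ELISA.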 The settings on record: primary human coronary artery smooth muscle cells; actives raise or lower the signal.

Read-out in assay [19]: serum amyloid A (SAA), SAA1 (gene 6288)
Description: BSK_CASM3C_SAA: BioMAP Diversity Plus: CASM3C Assay for serum amyloid A (SAA) Biomarker Activity (AID 2283049).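 Further: SAA protein level quantified by ELISA.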 The settings on record: primary human coronary artery smooth muscle cells; actives raise or lower the signal.

Activity calls are given as the source filed them. How the source made its calls: active means hit-call score of the fitted dose curve at least 0.9, where 1 is the maximum; inactive means score below 0.9.

As for `Cc1cc(Cl)ccc1OCC(=O)O`, the result in assay [1], in assay [2], in assay [3], in assay [4], in assay [5] and in assay [6] was inactive. Also, the result in assay [7], in assay [8], in [9], in assay [10], in assay [11] and in assay [12] was inactive. Further, the result in assay [13], in assay [14], in assay [15], in assay [16], in [17] and in assay [18] was inactive. Also, the result in assay [19] was inactive.

By AC50 is commonly meant the concentration at which the activity in the assay is half-maximal. With `OC(c1ccc(Cl)cc1)(c1cncnc1)c1ccccc1Cl` (centres undefined), the AC50 in assay [1] was 18.3 µM (active); in assay [3], 25.9 µM (active); in [5] it was 30.3 µM (active); in [17] it was 27.6 µM (active). Besides, the outcome in assay [2], in assay [4], in assay [6], in assay [7], in [8] and in [9] was inactive. Also, the outcome in [10], in assay [11], in assay [12], in [13], in assay [14] and in assay [15] was inactive. In addition, the outcome in [16], in [18] and in assay [19] was inactive.

Turning to `COC(=O)N(OC)c1ccccc1COc1ccn(-c2ccc(Cl)cc2)n1`, the AC50 in assay [1] is 20 µM (active); in assay [3], 3.97 µM (active); in [5], 8.98 µM (active); in assay [7], 5.65 µM (active); in assay [12], 15.8 µM (active); in assay [17], 6.45 µM (active). For the same molecule, the outcome in [2], in assay [4], in assay [6], in assay [8], in assay [9] and in assay [10] was inactive. Further, the outcome in assay [11], in [13], in assay [14], in assay [15], in assay [16] and in [18] was inactive. Further, the result in [19] was inactive.

On to `O=C(Nc1ccccc1)Nc1ccnc(Cl)c1`, for which the outcome in assay [1], in assay [2], in assay [4], in assay [5], in assay [6] and in assay [7] was inactive. Moreover, the result in assay [8], in assay [10], in assay [11], in assay [13], in [14] and in [15] was inactive. The outcome in assay [16], in [18] and in [19] was inactive. Moreover, the AC50 was 34.7 µM (active) in assay [3], 0.807 µM (active) in assay [9], 13 µM (active) in [12] and 28.6 µM (active) in [17].

For `CCCCC(CC)COC(=O)c1ccccc1C(=O)OCC(CC)CCCC` (centres undefined), the result in assay [1], in assay [2], in assay [3], in assay [4], in assay [5] and in [6] was inactive. In addition, the outcome in [7], in assay [8], in assay [9], in assay [11], in assay [12] and in [13] was inactive. The result in assay [14], in [15], in [16], in assay [17], in assay [18] and in [19] was inactive. Besides, in assay [10], the AC50 was 7.31 µM (active).

Turning to `CNC(=S)S`, the outcome in assay [1], in assay [2], in assay [3], in [5], in [6] and in assay [7] was inactive. The outcome in assay [8], in assay [10], in assay [11], in assay [12], in assay [13] and in assay [14] was inactive. Further, the result in assay [15], in [16], in assay [17], in assay [18] and in [19] was inactive. Besides, the AC50 is 22.4 µM (active) in assay [4] and 11.7 µM (active) in assay [9].

For the origin of these results see PubChem BioAssay (EPA / NIEHS).
